Consider 23 compounds from PubChem BioAssay (NCI).

This is part of a sample that, as a whole, favours compounds with a hit. Of some 83,000 tested, about 20% had one in any assay.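 Compound tested at a single concentration for 48 hours in 96-well plates; a percent growth value below 10 was scored as active.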 A number with no mark means an inactive call. Active and inactive are the calls of the source.

This assay deals with A549/ATCC NSCLC. As to the kind of experiment: NCI-60 one-dose screen, 48 h (100 = growth as untreated, 0 = no growth, -100 = all killed). The following applies: 10 µM unless noted.
Consider `CC(O)CN(CC(C)O)N(CC(C)O)CC(C)O` (stereo not drawn), for which the growth is 95.5%.

Consider `O=C(Nc1ccc(-n2cc(-c3ccncc3)c(-c3ccc(Cl)c(O)c3)n2)cc1)c1cc(C(F)(F)F)cc(C(F)(F)F)c1`, for which the growth is 52.2%.

Turning to `COc1cc(-c2nn(-c3ccc(NC(=O)c4cc(Cl)cc(Cl)c4)cc3)cc2-c2ccncc2)ccc1Cl`, the growth was 73%.

As for `CCCCCCC(C)N(CC(C)(C)O)C(=O)c1ccc([N+](=O)[O-])cc1` (stereo not drawn), the growth was 104%.

For `COc1cc(-c2nn(-c3ccc(NC(=O)c4ccc(Cl)c(Cl)c4)cc3)cc2-c2ccncc2)ccc1Cl`, the growth is 68.3%.

On to `COC(=O)[C@@H]1[C@H](O)[C@H](C)[C@H](O)[C@H](C)/C=C\C=C(C)C(=O)Nc2c(C)c(OC(C)=O)c3c(c2O)C(=O)C(C)=C2OCOC(=C23)C(C)=C[C@@](C)(O)[C@H](O)[C@@H](C)[C@H]1OC(C)=O`, for which the growth was 98.6%.

In the case of `C/C(=C\c1ccc2ccccc2c1)[N+](=O)[O-]`, the growth was 97.3%.

Regarding `Cc1cc2cn3c4ccc(O)cc4[nH]c(=O)c3c2cc1C`, the growth is 3.2% (active).

As to `COc1ccc(C(=O)N2N=C(c3ccc(Br)cc3)CC2c2cn(-c3ccccc3)nc2-c2ccccc2)cc1` (stereo not drawn), the growth was 22.8%.

Take `O=CN/N=C/c1ccc(Cl)c([N+](=O)[O-])c1`: the growth is 14.5%.

Consider `O=C1CCNC1`, for which the growth was 101%.

In the case of `O=c1[nH]c2cc(O)ccc2n2cc3c(F)cccc3c12`, the growth is 22%.

On to `O=C(CCC(=O)N(CCO)CCO)N(CCO)CCO`, for which the growth is 105%.

Regarding `O=C(CCl)NC1c2ccccc2Oc2ccccc21`, the growth was 71.7%.

As to `CC(=O)N1CCN(CCNC(=O)n2cc(-c3ccncc3)c(-c3cc(O)cc(Cl)c3)n2)CC1`, the growth was 102%.

`CC(C)OCC1CO1` (stereo not drawn): the growth is 106%.

Consider `Oc1ccc(Br)cc1/C=N/NC(=S)NC12CC3CC(CC(C3)C1)C2`, for which the growth was 8.34% (active).

Turning to `CC(=O)N1CCN(CCNC(=O)n2cc(-c3ccncc3)c(-c3ccc(O)c(Cl)c3)n2)CC1`, the growth was 100%.

On to `CCOC(=O)/C(C#N)=C(/CC)OCC`, for which the growth is 104%.

For the compound `O=C1Nc2c(c(=O)n(-c3ccccc3)c3ccccc23)C(c2ccc(Cl)cc2)N1` (stereo not drawn), the growth is 76.2%.

`N=C(c1ccccc1)N(Cc1ccccc1)Cc1ccccc1`: the growth was 90.3%.

As for `COc1cccc(NC(=O)NCCNc2nccc(-c3c(-c4ccc(F)cc4)nc4sccn34)n2)c1`, the growth was 54.4%.

On to `Cc1ccc(NC(=O)CCl)cc1Cl`, for which the growth is 106%.
